# Reference: the supplement of paper PMC8728848
# This is one part of a sample in which the strongest signals are shown more often than they occur.
# B1: SSR2 (Sclerotium rolfsii) (protein)
# chain: MVYKITVRVYQTNPDAFFHPVEKTVWKYANGGTWSITDDQHVLTMGGSGTSGTLRFHADNGESFTATFGVHNYKRWCDIVTNLAADETGMVINQQYYSQKNREEARERQLSNYQVKNAKGRNFQIVYTEAEGNDLHANLIIG
# Legend:
# Assay in all cases: glycan array binding signal (z-score within array); higher = stronger binding
# Details in all cases: glycan notation: IUPAC condensed, linker removed
# [1] = target: Fuc(a1-2)Gal(b1-3)GalNAc(b1-4)[Neu5Ac(a2-3)]Gal(b1-4)Glc
# Procedure, shortened: (§1)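 Glycan array binding is given as a within-array Z-score, which can be read as non-binding when negative. The arrays, 3228 of them, came from the Consortium for Functional Glycomics database and were retained only where the protein sequence was available. Z-scores were averaged across arrays of the same protein sequence at different concentrations or buffers and across linkers.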
# [2] = target: Fuc(a1-2)Gal(b1-4)GlcNAc(b1-3)Gal(b1-4)GlcNAc(b1-2)Man(a1-3)[Fuc(a1-2)Gal(b1-4)GlcNAc(b1-3)Gal(b1-4)GlcNAc(b1-2)Man(a1-6)]Man(b1-4)GlcNAc(b1-4)GlcNAc
# Procedure, shortened: as §1
# [3] = target: Fuc(a1-2)Gal(b1-4)[Fuc(a1-3)]GlcNAc(b1-3)Gal(b1-4)[Fuc(a1-3)]GlcNAc(b1-3)Gal(b1-4)[Fuc(a1-3)]GlcNAc
# Procedure, shortened: as §1
# [4] = target: Fuc(a1-2)[Gal(a1-3)]Gal(b1-4)GlcNAc(b1-3)GalNAc
# Procedure, shortened: as §1
# [5] = target: Fuc(a1-2)[Gal(a1-3)]Gal(b1-4)GlcNAc(b1-3)[Fuc(a1-2)[Gal(a1-3)]Gal(b1-4)GlcNAc(b1-6)]GalNAc
# Procedure, shortened: as §1
# [6] = target: Fuc(a1-2)[GalNAc(a1-3)]Gal(b1-4)GlcNAc(b1-2)Man
# Procedure, shortened: as §1
# [7] = target: Fuc(a1-2)[GalNAc(a1-3)]Gal(b1-4)GlcNAc(b1-6)GalNAc
# Procedure, shortened: as §1
# [8] = target: Fuc(a1-3)[Gal3S(b1-4)]GlcNAc6S
# Procedure, shortened: as §1
# [9] = target: Fuc(b1-3)GlcNAc
# Procedure, shortened: as §1
# [10] = target: Gal(a1-3)Gal(b1-4)GlcNAc
# Procedure, shortened: as §1
# [11] = target: Gal(a1-4)Gal(b1-4)GlcNAc(b1-3)Gal(b1-4)Glc
# Procedure, shortened: as §1
# [12] = target: Gal(b1-3)GalNAc(a1-3)[Fuc(a1-2)]Gal(b1-4)Glc
# Procedure, shortened: as §1
# [13] = target: Gal(b1-3)GalNAc(a1-3)[Fuc(a1-2)]Gal(b1-4)GlcNAc
# Procedure, shortened: as §1
# [14] = target: Gal(b1-3)GlcNAc(a1-3)Gal(b1-4)GlcNAc
# Procedure, shortened: as §1
# [15] = target: Gal(b1-3)GlcNAc(b1-2)[Gal(b1-3)GlcNAc(b1-6)]Man(a1-6)[Gal(b1-3)GlcNAc(b1-2)Man(a1-3)]Man(b1-4)GlcNAc(b1-4)GlcNAc
# Procedure, shortened: as §1
# [16] = target: Gal(b1-3)[Fuc(a1-4)]GlcNAc(b1-2)Man
# Procedure, shortened: as §1
# [17] = target: Gal(b1-3)[Fuc(a1-4)]GlcNAc(b1-3)Gal(b1-3)[Fuc(a1-4)]GlcNAc
# Procedure, shortened: as §1
# [18] = target: Gal(b1-4)Gal
# Procedure, shortened: as §1
# [19] = target: Gal(b1-4)GalNAc(a1-3)[Fuc(a1-2)]Gal(b1-4)GlcNAc
# Procedure, shortened: as §1
# [20] = target: Gal(b1-4)GlcNAc(b1-2)Man(a1-3)[Gal(b1-4)GlcNAc(b1-2)Man(a1-6)][GlcNAc(b1-4)]Man(b1-4)GlcNAc(b1-4)[Fuc(a1-6)]GlcNAc
# Procedure, shortened: as §1
# [21] = target: Gal(b1-4)GlcNAc(b1-2)Man(a1-3)[GlcNAc(b1-4)][Gal(b1-4)GlcNAc(b1-2)Man(a1-6)]Man(b1-4)GlcNAc(b1-4)GlcNAc
# Procedure, shortened: as §1
# [22] = target: Gal(b1-4)GlcNAc(b1-2)Man(a1-6)[GlcNAc(b1-2)Man(a1-3)]Man(b1-4)GlcNAc(b1-4)GlcNAc
# Procedure, shortened: as §1
# [23] = target: Gal(b1-4)GlcNAc(b1-2)[Gal(b1-4)GlcNAc(b1-6)]Man(a1-6)[GlcNAc(b1-4)][Gal(b1-4)GlcNAc(b1-2)[Gal(b1-4)GlcNAc(b1-4)]Man(a1-3)]Man(b1-4)GlcNAc(b1-4)[Fuc(a1-6)]GlcNAc
# Procedure, shortened: as §1
# [24] = target: Gal(b1-4)GlcNAc(b1-3)Gal(b1-4)GlcNAc(b1-2)[Gal(b1-4)GlcNAc(b1-3)Gal(b1-4)GlcNAc(b1-6)]Man(a1-6)[Gal(b1-4)GlcNAc(b1-3)Gal(b1-4)GlcNAc(b1-2)Man(a1-3)]Man(b1-4)GlcNAc(b1-4)[Fuc(a1-6)]GlcNAc
# Procedure, shortened: as §1
# [25] = target: Gal(b1-4)GlcNAc(b1-3)GalNAc
# Procedure, shortened: as §1
# [26] = target: Gal3S(b1-3)GalNAc
# Procedure, shortened: as §1
# [27] = target: Gal4S(b1-4)GlcNAc
# Procedure, shortened: as §1
# [28] = target: Gal6P(b1-4)GlcNAc
# Procedure, shortened: as §1
# [29] = target: GalNAc(b1-4)GlcNAc6S
# Procedure, shortened: as §1
binder,measurement,setting,value
B1,glycan array binding signal (z-score),[1],-0.282
same,glycan array binding signal (z-score),[2],-0.273
same,glycan array binding signal (z-score),[3],-0.294
same,glycan array binding signal (z-score),[4],-0.285
same,glycan array binding signal (z-score),[5],-0.277
same,glycan array binding signal (z-score),[6],-0.275
same,glycan array binding signal (z-score),[7],-0.297
same,glycan array binding signal (z-score),[8],-0.279
same,glycan array binding signal (z-score),[9],-0.269
same,glycan array binding signal (z-score),[10],-0.292
same,glycan array binding signal (z-score),[11],-0.285
same,glycan array binding signal (z-score),[12],3.93
same,glycan array binding signal (z-score),[13],2.96
same,glycan array binding signal (z-score),[14],-0.278
same,glycan array binding signal (z-score),[15],-0.286
same,glycan array binding signal (z-score),[16],-0.286
same,glycan array binding signal (z-score),[17],-0.272
same,glycan array binding signal (z-score),[18],-0.288
same,glycan array binding signal (z-score),[19],-0.279
same,glycan array binding signal (z-score),[20],-0.287
same,glycan array binding signal (z-score),[21],-0.259
same,glycan array binding signal (z-score),[22],3.34
same,glycan array binding signal (z-score),[23],-0.266
same,glycan array binding signal (z-score),[24],-0.229
same,glycan array binding signal (z-score),[25],-0.281
same,glycan array binding signal (z-score),[26],4.27
same,glycan array binding signal (z-score),[27],-0.297
same,glycan array binding signal (z-score),[28],-0.287
same,glycan array binding signal (z-score),[29],-0.294
